Experimental data published in PubChem BioAssay.
“And” between values parts separate entries of the source, which are not always exact repeats. Equal values may be shown once. The source made the active and inactive calls. Unless noted, how the calls were made is not given here.

Experiments:
[1] = resazurin metabolic signal in HepG2 cells – cell-based, resazurin fluorescence, 24 h, PK04 Diversity Set, profiling panel (AID 1172); details: HepG2 viability, higher = more signal; further: test concentration not given here
[2] = budding yeast growth changes without added modifier – OD600, strain BY4716, 24 h, basal condition, primary screen (AID 1173); details: S. cerevisiae BY4716 growth, OD600, 24 h; higher = more signal, called active from +8 up or from −8 down
[3] = viability profiling in MM1S myeloma cells – cell-based, resazurin fluorescence, basal, 24 h, PK04 Diversity Set, profiling panel (AID 1174); details: higher = more signal, called active from +8 up or from −8 down;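 further: MM1S multiple myeloma cell line; test concentration not given here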
[4] = target: Dihydroorotate dehydrogenase (quinone), mitochondrial (Plasmodium falciparum (isolate 3D7)) (UniProt Q08210); test: inhibition of P. falciparum DHODH – biochemical, C-terminal His tag, absorbance 600 nm, primary screen (AID 1175); details: PfDHODH enzyme, DCIP absorbance 600 nm; higher = more signal, called active from +8 up or from −8 down;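 further: recombinant parasite enzyme with a five histidine tag at its C terminus; test concentration not given here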
Chain of Dihydroorotate dehydrogenase (quinone), mitochondrial (Plasmodium falciparum (isolate 3D7)) (Q08210 whole entry, looked up): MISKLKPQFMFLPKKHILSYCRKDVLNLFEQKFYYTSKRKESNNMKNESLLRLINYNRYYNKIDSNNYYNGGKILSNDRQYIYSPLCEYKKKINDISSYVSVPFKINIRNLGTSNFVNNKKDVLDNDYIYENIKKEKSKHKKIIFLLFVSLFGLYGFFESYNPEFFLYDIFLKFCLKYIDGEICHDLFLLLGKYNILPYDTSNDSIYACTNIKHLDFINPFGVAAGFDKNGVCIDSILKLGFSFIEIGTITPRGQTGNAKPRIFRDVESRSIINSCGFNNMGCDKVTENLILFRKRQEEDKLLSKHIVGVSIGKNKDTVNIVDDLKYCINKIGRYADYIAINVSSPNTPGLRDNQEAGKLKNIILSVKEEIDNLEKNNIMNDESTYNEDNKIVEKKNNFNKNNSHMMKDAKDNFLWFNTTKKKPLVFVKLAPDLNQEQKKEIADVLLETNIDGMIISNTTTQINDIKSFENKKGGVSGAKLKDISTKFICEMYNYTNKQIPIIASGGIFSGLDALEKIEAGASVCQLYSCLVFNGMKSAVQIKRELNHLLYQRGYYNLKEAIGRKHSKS

[5] = inhibition of PAO1 biofilm formation – strain PAO1, LB-PBS medium, absorbance 600 nm, primary screen (AID 1176); further: test concentration not given here; details: P. aeruginosa PAO1 growth/biofilm, A600, 12 h; higher = more signal
[6] = growth modulation of vineyard yeast isolate – strain RM11-1a, OD600, basal, 24 h, primary screen (AID 1177);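 further: cultures grown under basal conditions with no added stressor; test concentration not given here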; details: S. cerevisiae RM11-1a growth, OD600, 24 h; higher = more signal, called active from +8 up or from −8 down
[7] = growth of efflux-deficient E. coli DRC39 – strain DRC39, OD650, 24 h, E. coli filamentation inducers, primary screen (AID 1178);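 further: growth measured as culture turbidity by optical density at 650 nm; test concentration not given here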; details: E. coli DRC39 acrAB, higher = more signal, called active from +8 up or from −8 down
[8] = growth of efflux-deficient E. coli DRC39 – strain DRC39, OD650, 48 h, E. coli filamentation inducers, primary screen (AID 1179);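 further: screen aims at cell division blockers that make cells filament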; details: E. coli DRC39 delta-acrAB growth, higher = more signal, called active from +8 up or from −8 down
[9] = viability profiling in RPMI8226 myeloma cells – cell-based, resazurin fluorescence, basal, 24 h, PK04 Diversity Set, profiling panel (AID 1180); details: higher = more signal;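 further: RPMI8826 multiple myeloma cell line at 5000 cells per well; test concentration not given here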
[10] = target: E3 ubiquitin-protein ligase XIAP (Homo sapiens) (UniProt P98170); test: small molecules binding XIAP protein – biophysical, small-molecule microarray, fluorescence 635 nm, primary screen (AID 1181); details: higher = more signal;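 further: score merges 667 nm emission and signal to noise over triplicate slides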
Chain of E3 ubiquitin-protein ligase XIAP (Homo sapiens) (P98170 whole entry, looked up): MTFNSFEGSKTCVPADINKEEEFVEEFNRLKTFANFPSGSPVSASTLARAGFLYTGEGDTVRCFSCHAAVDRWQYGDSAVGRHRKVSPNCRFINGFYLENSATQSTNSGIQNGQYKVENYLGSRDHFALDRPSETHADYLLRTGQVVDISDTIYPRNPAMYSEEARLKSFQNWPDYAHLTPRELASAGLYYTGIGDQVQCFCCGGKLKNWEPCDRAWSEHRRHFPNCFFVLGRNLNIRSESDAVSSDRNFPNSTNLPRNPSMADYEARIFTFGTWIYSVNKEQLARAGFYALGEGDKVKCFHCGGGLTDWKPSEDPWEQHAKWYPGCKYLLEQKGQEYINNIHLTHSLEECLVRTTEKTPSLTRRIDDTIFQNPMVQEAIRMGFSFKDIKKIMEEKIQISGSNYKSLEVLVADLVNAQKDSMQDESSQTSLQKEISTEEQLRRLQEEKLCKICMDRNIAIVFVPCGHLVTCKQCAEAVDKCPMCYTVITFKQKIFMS

Row | Compound | z-score [1] | z-score [2] | z-score [3] | composite z-score [4] | z-score [5] | z-score [6] | z-score [7] | z-score [8] | z-score [9] | composite z-score [10]
1 | C=CCN(C(=O)C(c1cccs1)N(C(=O)/C=C\C(=O)O)C(C)(C)CO)c1ccc(OC)cc1 (stereo not given) | 0.916 and 0.892 | -2.66 (inactive) and -1.93 (inactive) | 1.41 (inactive) and 0.788 (inactive) | -1.46 (inactive) and -1.61 (inactive) | 0.659 (inactive) | -4.37 (inactive) and -2.5 (inactive) | 1.81 (inactive) and 1.92 (inactive) | 2.23 (inactive) and 2.15 (inactive) | 0.402 and 0.207 | -0.102 and 0.214
2 | O=C1NC(=O)C2C1C=CC(C(O)c1ccc([N+](=O)[O-])cc1)N2Nc1ccc(Cl)cc1Cl (stereo not given) | -1.01 and 0.266 | -8.52 (active) and -8.8 (active) | 0.52 (inactive) and -0.103 (inactive) | -0.87 (inactive) and -1.11 (inactive) | 2.4 (inactive) and 2.49 (inactive) | -0.728 (inactive) and -1.12 (inactive) | -0.0259 (inactive) and 0.6 (inactive) | -0.568 (inactive) and 0.615 (inactive) | 0.425 and 0.122 | -0.0102 and 0.0975
3 | CCCCN1CC=CC23O[C@@H]4C=CCCOC(=O)C4[C@H]2C(=O)N(C(C)CO)[C@@H]3C1=O (stereo not given in full) | 0.169 and -0.388 | -0.288 (inactive) and 1.12 (inactive) | -0.201 (inactive) and -0.715 (inactive) | -0.755 (inactive) and -2.42 (inactive) | 0.329 (inactive) and 0.137 (inactive) | -0.891 (inactive) and 1.05 (inactive) | 0.0926 (inactive) and -0.474 (inactive) | -0.25 (inactive) and -0.564 (inactive) | -0.157 and -0.53 | -0.0062 and 0.744
4 | C=CCN(CCCC)C(=O)C1N(CCCCCCO)C(=O)C2C(C(=O)O)C3C=CC21O3 (stereo not given) | 0.063 and -0.938 | 0.569 (inactive) and 0.411 (inactive) | -0.76 (inactive) and -0.768 (inactive) | -0.669 (inactive) and -0.0254 (inactive) | 0.109 (inactive) and -0.388 (inactive) | -0.751 (inactive) and -0.681 (inactive) | 0.03 (inactive) and -0.0327 (inactive) | -0.146 (inactive) and -0.105 (inactive) | -0.704 and -0.992 | -0.124 and 0.18
5 | CC(C)[Si]1(C(C)C)OCc2cc(C3CC3)nc(CCc3ccccc3)c21 | 0.983 and 1.3 | 1.04 (inactive) and 0.427 (inactive) | 0.905 (inactive) and 0.656 (inactive) | -0.092 (inactive) and -0.377 (inactive) | 0.338 (inactive) and 0.35 (inactive) | 0.534 (inactive) and 0.156 (inactive) | 0.428 (inactive) and -0.615 (inactive) | 0.26 (inactive) and -0.173 (inactive) | 0.635 and 0.355 | 0.321 and -0.305
6 | COc1ccc(-c2ccc3c(n2)CCCN3CC(O)CN2CCCc3nc(-c4ccc(Br)cc4)ccc32)cc1 (stereo not given) | -0.721 and 0.465 | -4.64 (inactive) and -1.56 (inactive) | -0.791 (inactive) and -0.334 (inactive) | 0.0106 (inactive) and 0.0126 (inactive) | -0.139 (inactive) and -0.245 (inactive) | 0.665 (inactive) and 0.0647 (inactive) | 0.336 (inactive) and 0.725 (inactive) | 0.191 (inactive) and 0.761 (inactive) | -0.286 and -0.439 | 1.04 and 0.94
7 | Cc1ccc(S(=O)(=O)N[C@H]2COC(=O)[C@@H](Cc3ccccc3)NC(=O)[C@@H](C)COC(=O)CC=C[C@@H]2C)cc1 | 0.328 and 0.224 | -0.207 (inactive) and -0.631 (inactive) | 0.0731 (inactive) and -0.209 (inactive) | -0.395 (inactive) and -0.412 (inactive) | -0.814 (inactive) and -0.479 (inactive) | 0.0658 (inactive) and 0.0386 (inactive) | 0.046 (inactive) and -0.0139 (inactive) | -0.479 (inactive) and 0.385 (inactive) | 0.0023 and 0.238 | -0.259 and -0.469
8 | C[N+](C)(C)CCCCCCNC(=O)[C@H]1C[C@H]2C(=O)N[C@@H](CCCC[N+](C)(C)C)C(=O)N2[C@H]1c1cccc(OCCO)c1 | -0.402 and -0.0872 | -0.255 (inactive) and 0.763 (inactive) | 0.737 (inactive) and -0.541 (inactive) | -2.69 (inactive) and -1.29 (inactive) | -0.366 (inactive) and 0.146 (inactive) | 0.297 (inactive) and 1.2 (inactive) | 1.04 (inactive) and -0.0715 (inactive) | 1.47 (inactive) and -0.451 (inactive) | 0.455 and -1.29 | -0.0553 and -0.0559
